Consider 95 compounds from PubChem BioAssay AID2685 (National Center for Advancing Translational Sciences (NCATS), 2010).

The whole screen tested about 320,000 compounds, of which about 2,100 (0.66%) were called active. Roughly 53% stayed inconclusive and do not appear here. Calls follow the shape of the dose curve; as a rule, active = well fitted inhibition curve with a large enough effect in the signal ratio, with a control signal flat (not every such curve was filed as active); inconclusive = small, poorly fitted or top-dose-only effect, or effect the other way, or a change in a side signal; inactive = flat fitted curve, though single readings scatter; the % refers to the signal ratio. For the sample, actives were picked, then their nearest neighbours and some compounds at random.
Potency is read from the fitted curve at half-maximal effect.

A short description of the assay: qHTS Assay for Lipid Storage Modulators in Drosophila S3 Cells.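 As to cell number change: cells counted by Cell Tracker Red CMTPX staining in the red channel.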 Conditions: BODIPY lipid droplet fluorescence, 18-24 h, cells fed with added oleic acid; cell number change: measured here: cell count max response; series mostly up to 46.1 µM. A digest of the protocol:
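Drosophila S3 cells got compounds at several concentrations plus oleic acid (400 uM solution). Laser-scanning cytometry with 488 nm excitation read lipid droplets at 500-530 nm and cells at 575-640 nm. Percent activity was relative to 20 uM Triacsin C.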
For `CCc1ccc(-c2cc(C)no2)cc1S(=O)(=O)Nc1ccccn1`, the Potency entry was “inactive” and the cell number change is -19.5%. For `Cc1nc(N2CCCCC2)c2c(-c3cccs3)csc2n1` the same measures were “inactive” and 4.97%. As to `O=C(CCOc1ccccc1)N1CCN(S(=O)(=O)c2cccs2)CC1`, the Potency result is “inactive” and the cell number change is 5.86%. On to `NC(=O)Cn1nc([N+](=O)[O-])nc1Oc1ccc(Br)cc1`, for which the Potency result was “inactive” and the cell number change worked out at -1.14%. For `CCc1ccccc1N(CC(=O)Nc1cccc(N(C)S(C)(=O)=O)c1)S(C)(=O)=O`, the Potency result was “inactive” and the cell number change was 5.08%. For `CN(C)C(=O)N1CCCC(C(=O)NCc2ccccc2)C1` (stereo unspecified) the same measures were “inactive” and -23.4%. Take `CC12CN3CCN(CC(C3)C1(O)CN1CCCCC1)C2` (stereo unspecified): the Potency result is “inactive” and the cell number change was -4.02%. Turning to `Cc1ccc(C)c(NC(=S)NCC(c2ccccc2)N(C)C)c1` (stereo unspecified), the Potency result was “inactive”. Consider `COCCC(=O)N1CCC(Oc2ccc(C(=O)NCCc3cnn(C)c3)cc2)CC1`, for which the Potency entry was “inactive” and the cell number change is 8.02%. In the case of `CCN(CC)CCN(Cc1cc2cc3c(cc2[nH]c1=O)OCCO3)C(=O)NC1CCCCC1`, the Potency is 16.4 µM (active) and the cell number change is 4.42%.

Consider `COc1ccc(NC(=O)CN(C)C(=O)c2cn(-c3ccccc3)nc2-c2ccc(F)cc2)cc1`, for which the Potency entry was “inactive” and the cell number change is -10.6%. For `O=C(CN(C(=O)c1csnn1)c1cccc(Cl)c1)NCCc1ccccc1` the same measures were “inactive” and 12.4%. With `Cc1ccccc1C(=O)c1cccn1CC(=O)NCC(C)c1ccccc1` (stereo unspecified), the Potency entry was “inactive” and the cell number change is -7.34%. As to `COc1ccc(CCNC(=O)C2CCN(C(=O)c3ccc(Br)cc3)CC2)cc1`, the Potency is 5.8 µM (active) and the cell number change was -9.49%.

For the compound `C=CCn1c(CCNC(=O)c2cccs2)nnc1SCC(=O)c1cccc([N+](=O)[O-])c1`, the Potency entry is “inactive” and the cell number change turned out to be 21.8%. For `O=C(O)CC(C(=O)Nc1ccc(Cl)c(Cl)c1)C1CCCO1` (stereo unspecified) the same measures were 20.6 µM (active) and 12.1%.

As for `COc1ccc2nc(N3CCN(C(=O)c4ccc([N+](=O)[O-])o4)CC3)sc2c1`, the Potency was 4.61 µM (active).

In the case of `O=C(Cc1cccs1)N(CC1CCCO1)C1(C(=O)NC2CCCC2)CCCCC1` (stereo unspecified), the Potency result was “inactive” and the cell number change was -0.501%. The like results for `COc1ccc(C(=O)NC(C)C2CC3CCC2C3)c(OC)c1` (stereo unspecified) were, in that order, “inactive” and 14.1%. With `O=C(CN1CCN(CC(=O)Nc2ccccc2C(F)(F)F)CC1)Nc1ccccc1F`, the Potency result was “inactive”. `CCC(=O)Oc1ccc2c(=O)c(-c3ccc4ccccc4n3)c(CC)oc2c1C`: the Potency result was “inactive” and the cell number change is 1.88%. Consider `CCCn1c(=N)n(CC(O)c2ccco2)c2ccccc21` (stereo unspecified), for which the Potency result was “inactive” and the cell number change was 16.8%. The like results for `CCOc1ccc(OCC(=O)Nc2ccc(S(=O)(=O)Nc3cc(C)nc(C)n3)cc2)cc1` were, in that order, “inactive” and -4.96%. With `CC(C)=C1C2CCC1C(C(=O)NCCc1ccccc1)C2C(=O)O` (stereo unspecified), the Potency result was “inactive” and the cell number change came to 6.84%. For `CCCc1c(O)nc(SCC(=O)O)[nH]c1=O` the same measures were “inactive” and -0.742%. The like results for `C=CCNC(=O)/C(C#N)=C\c1cc(Cl)c(O)c(OCC)c1` were, in that order, “inactive” and 2.03%. The like results for `CCOC(=O)CSc1nc2cc(S(=O)(=O)Nc3ccccc3OC)ccc2o1` were, in that order, 29.1 µM (active) and -16.6%. `Cc1nc2scc(C)n2c(=O)c1S(=O)(=O)NCCc1ccc(Cl)cc1`: the Potency result is “inactive” and the cell number change was -15.9%. `Cc1ccc(S(=O)(=O)Nc2ccc(-n3cnnn3)cc2)c(C)c1`: the Potency is 0.58 µM (active) and the cell number change is -8.9%.

`Cc1ccc(S(=O)(=O)N2CCCCC2CCNC(=O)C(=O)NCc2ccccc2)cc1` (stereo unspecified): the Potency entry was “inactive”.

Consider `O=C(O)[C@H]1CCCC[C@H]1C(=O)NCCc1ccccc1`, for which the Potency result was “inactive” and the cell number change stood at 7.81%. As to `COc1ccc(N2C(=O)CC(N3CCN(c4cccc(Cl)c4)CC3)C2=O)cc1` (stereo unspecified), the Potency result was “inactive” and the cell number change came out at -1.05%. The like results for `Clc1ccc(-c2nnc(CNC3CC3)o2)cc1` were, in that order, “inactive” and 6.34%. For `CCC1Sc2ccc(S(=O)(=O)CCC(=O)NCc3ccc(C)o3)cc2NC1=O` (stereo unspecified), the Potency result is “inactive” and the cell number change is -1.81%.

Regarding `C/C(=N\NC(=O)c1c(C)nc2ccccn12)c1ccco1`, the Potency result was “inactive” and the cell number change was found to be -20.6%.

Regarding `O=c1ccc2c([nH]1)CCCCCCCCCC2`, the Potency entry is “inactive” and the cell number change worked out at 10%. On to `N/C(CCN1CCOCC1)=N/O`, for which the Potency result was “inactive” and the cell number change is -8.53%. On to `COC(CNC(=O)CN1CCN(Cc2ccc(F)cc2Cl)C1=O)OC`, for which the Potency result is “inactive” and the cell number change is -2.41%.

Take `COc1ccc(Cc2nc3ccc(C(=O)NC(C)c4cn(C)nc4C)cc3o2)cc1` (stereo unspecified): the Potency entry is “inactive” and the cell number change was -22.9%. For `Cc1cc(C)c(C)c(S(=O)(=O)N[C@@H](C)C(=O)OCC(N)=O)c1C` the same measures were “inactive” and -24.5%. Take `COC(=O)[C@@H]1C2CCC(C(=O)Nc3ccccc3)(CC2)[C@@H]1C(=O)OC`: the Potency entry was “inactive”.

Consider `O=C(O)/C(=C\C(=O)c1ccccc1)Nc1ccccc1`, for which the Potency entry is “inactive” and the cell number change is 1.05%. With `CCCN(CCC)Cc1c(C(=O)N/N=C/C(C)=C\c2ccco2)nnn1-c1nonc1N`, the Potency was 11.6 µM (active) and the cell number change stood at -11.1%. The like results for `Cc1cc(C)nc(SCC(N)=O)n1` were, in that order, “inactive” and 14.6%. For `Cc1cccc2c1N(CCCOc1ccccc1)C(=O)C2=O` the same measures were “inactive” and 4.6%. Turning to `O=C(COc1ccc(S(=O)(=O)N2CCOCC2)cc1)Nc1ccccc1Cl`, the Potency is 1.84 µM (active) and the cell number change is 7.69%. For `CCOC(=O)c1sc(NC(=O)CCc2ccccc2)nc1C` the same measures were “inactive” and 3.17%.

For `N#Cc1c(N)nc2c(c1-c1ccc(F)cc1)c(=O)nc1sccn12`, the Potency result is “inactive”. `CCOC(=O)N1CCN(C(=O)C2CCN(S(=O)(=O)c3cc(Cl)ccc3Cl)CC2)CC1`: the Potency entry is “inactive” and the cell number change was -24.4%. The like results for `O=C(NN=C1C2CC3CC1CC(Cl)(C3)C2)c1ccccn1` were, in that order, “inactive” and 10.9%. The like results for `CCC(C)C(=O)Nc1ccc(OC)cc1OC` (stereo unspecified) were, in that order, 23.1 µM (active) and 17.4%. Turning to `CC12CN3CC(C)(CN(C1)C3c1ccc(Cl)cc1)C2` (stereo unspecified), the Potency entry is “inactive” and the cell number change is -7.54%.

With `Cn1nnnc1SCCNCc1cc(Cl)ccc1OCc1ccccc1`, the Potency is 5.8 µM (active) and the cell number change was 3.31%. Regarding `CCOC(=O)Cn1cnc2scc(-c3ccc(C)c(C)c3)c2c1=O`, the Potency entry was “inactive” and the cell number change was 4.4%. For `COc1ccc(N=C2S/C(=C\c3ccco3)C(=O)N2CC(C)C)cc1` the same measures were “inactive” and -0.418%. With `CCC(=O)Nc1ccc(NC(=O)CSc2nc3cc4c(cc3cc2C)CCC4)cc1`, the Potency result was “inactive” and the cell number change was 0.207%.

`CC(Sc1nccn1C)C(=O)c1ccc(Br)cc1` (stereo unspecified): the Potency was 18.4 µM (active) and the cell number change was 8.97%. As to `O=c1[nH]c2ccc(S(=O)(=O)N3CCCCC3)cc2o1`, the Potency entry is “inactive” and the cell number change stood at 2.33%. The like results for `Cc1ccc(S(=O)(=O)C2(C(=O)NC3CCCCC3C)CC2)cc1` (stereo unspecified) were, in that order, “inactive” and -11.4%. For `CC(CNC(=O)CN1C(=O)NC2(CCCCC2C)C1=O)c1ccccc1` (stereo unspecified), the Potency entry was “inactive” and the cell number change was determined as -0.107%. `COc1ccc(NC(=O)c2ccc3c(=O)n(CC4CCCO4)c(=S)[nH]c3c2)c(OC)c1` (stereo unspecified): the Potency result was “inactive” and the cell number change came out at 0.833%. Consider `C=C(C)C(=O)N1CC2(CC(c3cccc(NC(=O)CC(c4ccccc4)c4ccccc4)c3)=NO2)C[C@H]1C(N)=O` (stereo partly specified), for which the Potency entry is “inactive” and the cell number change was -5.55%. The like results for `Cc1ccc(-c2c(C(=O)Nc3ccccc3C)c(C)[nH]c(=S)c2C#N)o1` were, in that order, “inactive” and 5.19%. For `CC(C)c1nc2sc3c(=O)[nH]cnc3c2c2c1CCC2`, the Potency entry was “inactive” and the cell number change is -2.67%. For `COc1c(Br)cc2c(C)c(C(=O)O)oc2c1Br` the same measures were “inactive” and 24.7%. For the compound `CCOC(=O)N1CCN(CC(O)COc2ccccc2C(C)CC)CC1` (stereo unspecified), the Potency is 3.66 µM (active) and the cell number change is 1.1%.

`O=C(NC12CC3CC(CC(C3)C1)C2)c1ccc(Br)o1`: the Potency result is “inactive” and the cell number change is -22.8%. For `COc1ccc(OCC(=O)NCCCn2ccnc2)cc1` the same measures were “inactive” and 17.2%. For `C=CCN(C(=O)c1ccccc1)C1CCS(=O)(=O)C1` (stereo unspecified) the same measures were “inactive” and 22.7%.

Take `CCCCN(CC)C(=O)c1n[nH]c(=O)c2ccccc12`: the Potency is 29.1 µM (active) and the cell number change was determined as -6.59%. `COc1ccc(CCNC(=O)C(=O)Nc2nccs2)cc1OC`: the Potency entry is “inactive”. `CN(C)c1nc(NCc2ccccc2)nc(N/N=C/c2ccccc2F)n1`: the Potency is 23.1 µM (active). With `COc1ccc(/C=N/NC(=O)CCN2CCCCC2c2cccnc2)cc1Cn1cc([N+](=O)[O-])cn1` (stereo unspecified), the Potency result is “inactive” and the cell number change is -16.7%. For `C1CCC(Nc2nc3nonc3nc2N2CCSCC2)C1`, the Potency result was “inactive” and the cell number change was -7.42%. As for `CN(C)C(=O)c1c2c(nc3ccccc13)CCCC2`, the Potency entry is “inactive” and the cell number change stood at 1.75%. The like results for `N#Cc1ccccc1COC(=O)c1cc(=O)c2ccccc2o1` were, in that order, “inactive” and 7.26%. `COc1ccc(CCNC(=O)C(=O)N2CCCCC2)cc1OC`: the Potency result was “inactive” and the cell number change amounted to 6.42%. The like results for `COc1cc(COC(=O)c2cnc(C)cn2)c(OC)cc1Br` were, in that order, 0.517 µM (active) and 4.62%. For `Cc1ccccc1OCCC(=O)OCC(=O)Nc1ccc(C(N)=O)cc1` the same measures were “inactive” and 0.749%. For the compound `COC(=O)c1ccccc1CSc1nsc(/C=C/N(C)C)c1C#N`, the Potency result was “inactive” and the cell number change is 7.59%. As to `Cc1cc(C)c(OCC(=O)Nc2nc(-c3ccccn3)cs2)c(C)c1`, the Potency entry was “inactive” and the cell number change is 1.77%. With `CC(C)CCNC(=O)CN(C(=O)CCC(=O)Nc1nccs1)C1CCCCC1`, the Potency is 1.3 µM (active) and the cell number change was -4.17%.

With `CS(=O)(=O)Cc1ccc(C(=O)N(CCc2ccccc2)Cc2ccccc2)cc1`, the Potency result was “inactive” and the cell number change is -0.348%. The like results for `CCOC(=O)C(=CNc1ccc(S(N)(=O)=O)cc1)C(=O)OCC` were, in that order, “inactive” and -11.4%. For `CC1(C)CSC(=NCCc2ccccc2)N1C(=O)c1ccc(C#N)cc1` the same measures were 1.3 µM (active) and -0.734%.

In the case of `OCc1nc2ccccc2n1CC(O)Cn1ccc2ccccc21` (stereo unspecified), the Potency entry was “inactive”. Consider `COc1cc(NC(=O)c2ccc(Br)cc2)c(OC)cc1NC(=O)c1ccccc1`, for which the Potency is 18.4 µM (active) and the cell number change is -19.9%. The like results for `Cc1ccc(OCC(O)CN2CCN(CCO)CC2)c(C)c1` (stereo unspecified) were, in that order, “inactive” and 3.63%. The like results for `COC(=O)c1ccc(N2CCN(c3ccccc3)CC2)c(N)c1` were, in that order, “inactive” and 6.3%. The like results for `CCn1c(SCC(=O)NC2CCCC2)nnc1-c1c[nH]c2ccccc12` were, in that order, “inactive” and 30%.

With `COc1cc(/C=N/NC(=O)c2ccc3nc[nH]c3c2)ccc1O`, the Potency entry is “inactive” and the cell number change was 8.7%. `COc1cc(/C=C/C(=O)Nc2ccc3nc4n(c(=O)c3c2)CCCC4)cc(OC)c1OC`: the Potency entry was “inactive” and the cell number change was -7.64%. For `O=C(O)c1ccc(COc2ccc(Cl)cc2)o1` the same measures were 25.9 µM (active) and -10.6%. For `Cc1sc2ncn(CC(=O)N3CCCCC3)c(=O)c2c1S(=O)(=O)N1CCC(C)CC1`, the Potency result was “inactive” and the cell number change is 18.5%. As to `CC(NC(=O)CSc1n[nH]c(=O)n1C1CC1)C12CC3CC(CC(C3)C1)C2` (stereo unspecified), the Potency entry is “inactive” and the cell number change stood at 7.42%.
